Screens from PubChem.
Compounds with a hit are over-represented: about 0.93% of the library has one in this group of screens.
CDC25B CDK2 inh: human CDC25B-CDK2/CyclinA binding inhibition | z-score (test concentration not listed) | HTRF CDC25B-CDK2/CyclinA binding, anti-His/anti-Flag; stronger effect = higher value | 94,000 compounds, 0.72% hits; in the data active means z-score above about 3.2
TAR Tat displ: HIV-1 TAR-Tat binding disruption. HIV-1 TAR RNA, Tat peptide displacement FRET; stronger effect = higher value. z-score (test concentration not listed). 100,000 compounds, 0.6% hits. AID 1259389; active means z-score of 3 or more in at least 2 runs
* = called active by the depositor; · = not tested or not shown; ! = not confirmed by another sample.

SMILES	CDC25B CDK2 inh	TAR Tat displ
COc1cccc(C2CC(=O)N3CN(CCCc4ccccc4)CSC3=C2C#N)c1 (stereo not drawn)	5*	1.4
O=C1CSC2(CCCCC2)N1	0.22	·
CCOc1ccc(-n2ccc(=O)c(C(=O)Nc3sc4c(c3C(=O)OC)CCCC4)n2)cc1	0.58	-0.39
O=C1COc2cc(-c3c(N4CCCC4)c(=O)c3=O)ccc2N1	·	11*
O=c1[nH]c2ccc(Nc3cc(N4CCOCC4)ncn3)cc2[nH]1	8.2*	0.27
Cc1nn2c(=O)cc(COc3cccc(C)c3C)nc2s1	-1	-0.75
CC(C)N1C(=O)C(O)(CC(=O)c2ccccc2)c2ccccc21 (stereo not drawn)	0.13	0.83
CC1CCC(NC(=O)C2CCCN(S(=O)(=O)c3ccc4c(c3)CC(C)N4C(=O)C3CC3)C2)CC1 (stereo not drawn)	·	0.28
CCCCCOC(=O)C1=C(C)Nc2ncnn2C1c1ccc(OC)c(OC)c1 (stereo not drawn)	-0.86	-0.07
Cc1nc2ccc(S(=O)(=O)NC(CC(C)C)C(=O)NCc3cccs3)cc2s1 (stereo not drawn)	-0.93	0.86
O=C(NCc1ccc2c(c1)OCO2)c1ccc2nc3[nH]c4ccccc4c3nc2c1	·	1.7
COc1ccc2c(C(=O)O)cc(=O)[nH]c2c1	-1.2	-0.28
O=C(O)CCCNc1cc(N2CCCC2)c2noc3c2c1C(=O)c1ccccc1-3	1.3	1.5
OCC1O[C@H]([S-])[C@@H](O)C(O)[C@@H]1O.[Au+] (stereo partly drawn)	19*	·
CCCN1C(=O)C2(/C(=C(/O)c3ccccc3)C(=O)C(=O)N2CCCOC)c2ccccc21 (stereo not drawn)	-0.09	0.89
CCOc1ccc(CN(CCc2ccc3c(c2)OCO3)Cc2cccnc2)cc1	16*	0.9
C/C(=C\CO)CC[C@@H]1[C@@]2(C)CCCC(C)(C)C2CC[C@@]1(C)O (stereo partly drawn)	·	1.4
COc1ccc(-c2coc3cc(O)ccc3c2=O)c(O)c1O	·	23*
O=C1CC(c2ccccc2F)C2=C(CC(c3ccccc3Cl)CC2=O)N1 (stereo not drawn)	-1.4	1.4
Cc1cccc(N2CSC3=C(C#N)C(c4ccccc4Cl)CC(=O)N3C2)c1 (stereo not drawn)	0.48	0.81
O=S(=O)(c1ccc(Cl)s1)n1cccn1	1.4	·
C=CCSc1nc2c(c(=O)[nH]1)C(c1cc(F)cc(F)c1)CC(=O)N2 (stereo not drawn)	-1.4	-0.27
Cn1c(CSC2CN(C(c3ccccc3)c3ccccc3)C2)n[nH]c1=S	13*	·
CC1CN(C(=O)CSc2nc(-c3ccc(Cl)cc3)nc3c2c(=O)n(C)c(=O)n3C)CC(C)O1 (stereo not drawn)	·	1
Oc1ccc(-c2nc(-c3cccs3)c(-c3cccs3)[nH]2)cc1	19*	-0.61
SMILES	CDC25B CDK2 inh	TAR Tat displ
O=C1/C(=C\c2ccc(O)c(O)c2)Oc2c1ccc(O[C@@H]1O[C@H](CO)[C@@H](O)[C@H](O)[C@H]1O)c2O	·	16*
COCCNc1cc(N2CCCC2)c2noc3c2c1C(=O)c1ccccc1-3	-2.1	-1.2
COc1cc(OC)c2nc(C)c3c(c2c1)CN(C(=O)Nc1cccc(C(F)(F)F)c1)C3	15*	·
CNC(=O)CSc1nc2c(cnn2-c2ccccc2)c(=O)[nH]1	·	1.7
CC1CCCN(c2cc(NC(C)C)c3c4c(onc24)-c2ccccc2C3=O)C1 (stereo not drawn)	-0.58	0.41
COc1cc2c(=O)c(S(=O)(=O)c3ccc(F)cc3)cn(Cc3ccc(F)cc3)c2cc1OC	-0.15	0.45
CN1C(=O)c2ccccc2Sc2ccc(NC(=O)N3CCC(C(N)=O)CC3)cc21	-1.5	-0.35
CC(C)N1CCn2c(nc3cc(NC(=O)c4ccco4)ccc32)C1	10*	19*
COc1cc(OC)cc(C(=O)Nc2nc3c(s2)CCc2ccccc2-3)c1	-2.4	·
CC1CCC(NC(=O)C2(C)Cn3c(cc4occc43)C(=O)N2CCN2CCOCC2)CC1 (stereo not drawn)	·	2.2
CC1CCC(NC(=O)C2(C)Cn3c(cc4sccc43)C(=O)N2CCCN2CCCCC2C)CC1 (stereo not drawn)	-1.4	0.95
CC(=O)Oc1cc(-c2coc3cc(OC(C)=O)c(OC(C)=O)c(OC(C)=O)c3c2=O)cc(OC(C)=O)c1OC(C)=O	·	25*
Cc1cc(O)c2c(c1)C(=O)c1cc(O)cc(O)c1C2=O	-1.2	1.9
COc1ccc(C2CC(=O)N3CN(c4ccc(CCO)cc4)CSC3=C2C#N)cc1 (stereo not drawn)	6*	0.63
O=c1c(NCCc2ccc(Cl)cc2)c(-c2ccccc2)c1=O	·	6*
Cn1c(/C=C/c2ccc3c(c2)OCO3)nc2ccccc2c1=O	0.59	0.6
Cn1cc(S(=O)(=O)c2ccccc2)c(=O)c2cc(Cl)ccc21	-2	2.4
CC(C)c1ccc(C(=O)CC2(O)C(=O)N(Cc3ccccc3)c3ccccc32)cc1 (stereo not drawn)	0.35	·
O=C(NCc1ccncc1)C(=O)Nc1c2c(nn1-c1ccccc1)CSC2	·	1.6
O=c1[nH]c2ccc(NCc3ccc(-c4ccccc4)o3)cc2[nH]1	3.6	-0.75
N[C@@H](Cc1cnc[nH]1)C(=O)O	-0.77	·
COc1cc(C2C3=C(Nc4nc(N)[nH]c(=O)c42)c2ccccc2C3=O)ccc1O (stereo not drawn)	2.7	5.6*
Cc1ccc(C)n1-c1cccc(N)c1	4	-3.2
CC1CCc2nn(CC(=O)Nc3ccc(Br)cc3)c(=O)cc2C1 (stereo not drawn)	·	-4.9
Cc1cc(C)c2c(=O)cc(C(=O)Nc3nc4ccc(S(C)(=O)=O)cc4s3)oc2c1	-1.9	-1.7
SMILES	CDC25B CDK2 inh	TAR Tat displ
O=C(c1ccco1)N1CCN(S(=O)(=O)c2ccccc2)CC1	-0.89	0.56
Cc1ccc(Nc2nc(-c3ccc(O)c(O)c3)cs2)nc1	-1.1	16*
CCC(=O)Nc1ccc2nc3c(=O)[nH]c(=O)[nH]c3nc2c1	2.9	-4.7
CCOC(=O)c1c(NC(=O)c2cc(=O)c3cc(C)c(C)cc3o2)sc2c1CCCC2	-1.6	-1.4
CC(=O)Oc1c2c(C)[nH]nc2nc2c1c(=O)n(C)c(=O)n2C	1.3	·
Cc1ccc2[nH]c(=O)c(-c3noc(-c4ccco4)n3)cc2c1	10*	28*
O=c1cc(-c2ccccc2)oc2c(O)c(O)ccc12	-2.1	19*
Cc1ccc2cc3c(nc2c1)N(C(=O)C1CC1)CC3	-1.1	-1.3
Cc1nn(-c2ccc(N3CCOCC3)nn2)c(C)c1CCC(=O)N1CCN(c2ccccc2)CC1	·	-1.7
CC(C)Cn1c(N2CCN(C)CC2)nc2c1c(=O)[nH]c(=O)n2C	0.62	·
CCOc1ccc(Nc2cc(C)c3c(O)cccc3n2)cc1	-0.18	-1.5
O=C(NCCCN1CCOCC1)C1CCCN(c2nn3c(=O)c4c(nc3s2)CCCC4)C1 (stereo not drawn)	·	0.75
Cc1ccc(C2CC(=O)N3CN(c4ccc(CCO)cc4)CSC3=C2C#N)cc1 (stereo not drawn)	7.1*	-0.54
CN(c1ccc(Br)cc1)S(=O)(=O)c1ccc2c(c1)NC(=O)CS2	·	2
COc1cccc2sc(N(CCN(C)C)C(=O)c3nc4ccccc4s3)nc12	·	1.2
CC(=O)Nc1sc2c(c1C#N)CCCC2	0.23	0.23
CCN(CC)c1ccc(Nc2nc(-c3sc(NC(C)=O)nc3C)cs2)cc1	-0.29	0.82
COc1ccc2c(c1)OCC/C2=N\OC(=O)c1ccccc1-c1ccccc1	-1.9	·
COc1cccc(C2N3CC4(C)CN2CC(c2ccccc2)(C3)C4=O)c1O (stereo not drawn)	-2.2	4.2*
